In PubChem BioAssay:
For some assays here: Measured potencies and affinities stand elsewhere. The source made the active and inactive calls. Unless noted, no rule for the calls is given here.

Columns and labels:
[1] = antimalarial activity against Dd2 strain (AID 2302;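 active = growth inhibition above 50% at the single 2 µM test dose, taken to imply half-maximal potency below 2 µM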;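 also: 0% = DMSO untreated growth and 100% = chloroquine plus artemisinin killed control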); conditions: P. falciparum Dd2 in RBCs, LDH growth readout, 72 h; at 2 µM; hits give high values
[2] = HepG2 cytotoxicity, primary screen, cytotoxicity control for P. falciparum antimalarial project, cell-based, ATP luminescence (AID 2303;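 active = inhibition above 50%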;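 also: 0% = DMSO wells and 100% = digitonin-killed cells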); conditions: HepG2 viability, 24-48 h, at 10 µM, hits give high values
[3] = target: L-lactate dehydrogenase (Plasmodium falciparum (isolate CDC / Honduras)) (UniProt Q27743); assay: PfLDH activity inhibition – cell lysate, 3D7 strain, counter-screen for P. falciparum growth inhibition project (AID 2304);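 also: 0% = vehicle and 100% = reference inhibitor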; conditions: P. falciparum 3D7 crude extract, LDH APAD/NBT absorbance; at 2 µM; hits give high values
[4] = inhibition of 3D7 malaria parasite growth – strain 3D7 (AID 2306);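 also: 0% = DMSO wells and 100% = chloroquine plus artemisinin control wells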; conditions: P. falciparum 3D7 erythrocytic growth, LDH absorbance, 72 h; at 2 µM; hits give high values
[5] = target: Calcium-dependent protein kinase 1 (Plasmodium falciparum (isolate 3D7)) (UniProt P62344); assay: PfCDPK1 kinase inhibitors, biochemical, TCAMS library (AID 1159585; cut-off not given, nearly all actives have IC50 up to about 0.98 µM;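 also: inhibitors leave more ATP so luminescence rises with inhibition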); conditions: recombinant PfCDPK1, Kinase-Glo ATP depletion luminescence
[6] = target: Plasmodium falciparum protein kinase 6 (PK6, PF3D7_1337100) (UniProt Q8IDW1); assay: PfPK6 kinase inhibitors, biochemical, TCAMS library (AID 1159586); conditions: recombinant PfPK6, Kinase-Glo ATP depletion luminescence
[7] = target: Protein kinase 7 (PK7), Plasmodium falciparum 3D7 (PF3D7_0213400) (UniProt Q7YTF7); assay: inhibition of Plasmodium PK7 catalytic activity – biochemical, TCAMS antimalarial set, Kinase-Glo luminescence (AID 1159587); conditions: recombinant PfPK7, Kinase-Glo ATP depletion luminescence
[8] = target: Calcium-dependent protein kinase 4 (Plasmodium falciparum (isolate 3D7)) (UniProt Q8IBS5); assay: PfCDPK4 kinase inhibitors, biochemical, TCAMS library (AID 1159588; cut-off not given, nearly all actives have IC50 up to about 0.91 µM); conditions: recombinant PfCDPK4, Kinase-Glo ATP depletion luminescence
Calcium-dependent protein kinase 4 (Plasmodium falciparum (isolate 3D7)), sequence (Q8IBS5 whole entry, looked up): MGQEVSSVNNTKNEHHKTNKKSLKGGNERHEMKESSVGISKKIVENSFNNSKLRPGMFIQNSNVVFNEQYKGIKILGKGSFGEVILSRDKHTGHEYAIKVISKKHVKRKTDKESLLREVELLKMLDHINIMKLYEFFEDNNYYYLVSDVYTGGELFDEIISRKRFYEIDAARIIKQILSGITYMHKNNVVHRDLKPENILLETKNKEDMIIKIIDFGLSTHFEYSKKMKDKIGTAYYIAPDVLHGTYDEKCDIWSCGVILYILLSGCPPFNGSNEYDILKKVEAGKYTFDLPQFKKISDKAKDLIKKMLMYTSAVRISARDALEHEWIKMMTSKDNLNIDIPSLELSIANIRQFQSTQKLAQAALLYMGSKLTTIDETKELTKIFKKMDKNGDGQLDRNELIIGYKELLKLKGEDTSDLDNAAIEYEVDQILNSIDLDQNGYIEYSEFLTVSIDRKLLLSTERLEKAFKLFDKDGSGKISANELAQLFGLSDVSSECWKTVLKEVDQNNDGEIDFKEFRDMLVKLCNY

Plasmodium falciparum protein kinase 6 (PK6, PF3D7_1337100), sequence (Q8IDW1 1-305): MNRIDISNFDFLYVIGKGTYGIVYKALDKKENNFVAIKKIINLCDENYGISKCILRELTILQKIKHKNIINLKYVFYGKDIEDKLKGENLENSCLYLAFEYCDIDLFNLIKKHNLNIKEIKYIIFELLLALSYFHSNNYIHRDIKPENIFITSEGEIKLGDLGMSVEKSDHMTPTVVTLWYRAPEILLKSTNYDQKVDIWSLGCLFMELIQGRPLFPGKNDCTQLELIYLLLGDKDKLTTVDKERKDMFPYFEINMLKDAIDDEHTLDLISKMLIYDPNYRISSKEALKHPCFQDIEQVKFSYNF
L-lactate dehydrogenase (Plasmodium falciparum (isolate CDC / Honduras)), sequence (Q27743 whole entry, looked up): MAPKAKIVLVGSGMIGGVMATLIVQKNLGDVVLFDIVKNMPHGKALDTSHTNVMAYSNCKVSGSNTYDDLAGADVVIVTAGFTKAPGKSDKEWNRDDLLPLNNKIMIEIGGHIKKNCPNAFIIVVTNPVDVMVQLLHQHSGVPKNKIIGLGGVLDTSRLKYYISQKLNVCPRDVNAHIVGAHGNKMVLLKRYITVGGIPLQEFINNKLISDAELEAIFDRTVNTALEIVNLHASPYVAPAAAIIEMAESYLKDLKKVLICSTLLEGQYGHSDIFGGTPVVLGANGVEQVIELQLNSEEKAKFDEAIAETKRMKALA
Protein kinase 7 (PK7), Plasmodium falciparum 3D7 (PF3D7_0213400), sequence (Q7YTF7 1-343): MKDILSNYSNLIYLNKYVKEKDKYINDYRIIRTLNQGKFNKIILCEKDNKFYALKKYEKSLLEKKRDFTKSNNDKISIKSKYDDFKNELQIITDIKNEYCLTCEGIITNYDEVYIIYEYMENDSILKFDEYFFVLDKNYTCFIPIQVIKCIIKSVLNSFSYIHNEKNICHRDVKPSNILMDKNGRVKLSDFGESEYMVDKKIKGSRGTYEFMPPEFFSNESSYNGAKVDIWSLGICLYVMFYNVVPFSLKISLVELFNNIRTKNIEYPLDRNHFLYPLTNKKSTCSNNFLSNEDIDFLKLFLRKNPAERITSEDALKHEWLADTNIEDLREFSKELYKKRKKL
Calcium-dependent protein kinase 1 (Plasmodium falciparum (isolate 3D7)), sequence (P62344 whole entry, looked up): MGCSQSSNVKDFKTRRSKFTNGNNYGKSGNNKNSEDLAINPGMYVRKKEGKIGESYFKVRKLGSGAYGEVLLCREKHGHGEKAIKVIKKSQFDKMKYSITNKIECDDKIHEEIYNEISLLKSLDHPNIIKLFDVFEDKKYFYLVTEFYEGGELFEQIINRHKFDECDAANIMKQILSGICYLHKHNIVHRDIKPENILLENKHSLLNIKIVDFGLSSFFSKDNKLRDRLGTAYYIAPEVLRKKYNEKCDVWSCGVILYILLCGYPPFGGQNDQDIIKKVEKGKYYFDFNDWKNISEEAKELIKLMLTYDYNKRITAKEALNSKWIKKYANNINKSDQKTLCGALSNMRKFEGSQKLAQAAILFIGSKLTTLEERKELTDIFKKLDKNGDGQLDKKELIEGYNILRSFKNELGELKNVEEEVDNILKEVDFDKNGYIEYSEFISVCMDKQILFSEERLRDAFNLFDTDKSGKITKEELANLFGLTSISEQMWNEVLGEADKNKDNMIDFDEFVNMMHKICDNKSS

COc1ccc(-c2ccc(NC(=O)c3cccs3)cc2)cc1CN1CCCN(C)CC1
active: growth inhibition [4] 100%
inactive: growth inhibition [1] 30% | inhibition [2] 31% | inhibition [3] 4% | outcome [5] | outcome [6] | outcome [7] | outcome [8]

CN1CCN(c2ccc3nc(-c4ccc(Cc5cc(Cl)ccc5OCc5ccccc5)o4)[nH]c3c2)CC1
inactive: inhibition [2] 27% | inhibition [3] 2% | outcome [5] | outcome [6] | outcome [7] | outcome [8]
active: growth inhibition [1] 79% | growth inhibition [4] 102%

Cc1ccc([N+](=O)[O-])cc1NC(=O)N(CC(O)c1ccccc1)C1CCCCC1 (stereo not given)
active: growth inhibition [1] 98% | growth inhibition [4] 100%
inactive: inhibition [2] 11% | inhibition [3] 6% | outcome [5] | outcome [6] | outcome [7] | outcome [8]

CN(C)c1ccc(CN2CCC(NC(=O)c3ccc(-c4cccc(Cl)c4)s3)CC2)cc1
active: inhibition [2] 65% | growth inhibition [4] 93%
inactive: growth inhibition [1] 44% | inhibition [3] -3% | outcome [5] | outcome [6] | outcome [7] | outcome [8]

Fc1cc(Cl)ccc1Nc1ccnc2cc(-c3ccc(CN4CCNCC4)o3)ccc12
active: growth inhibition [1] 99% | growth inhibition [4] 100%
inactive: inhibition [2] 16% | inhibition [3] 1% | outcome [5] | outcome [6] | outcome [7] | outcome [8]

CC(C)(C)NCc1cc(Nc2ccnc3cc(Cl)ccc23)ccc1F
inactive: inhibition [2] 21% | inhibition [3] 6% | outcome [5] | outcome [6] | outcome [7] | outcome [8]
active: growth inhibition [1] 100% | growth inhibition [4] 101%

Cc1ccc(Cc2cnc(NCCSCc3ccc(CN(C)C)s3)[nH]c2=O)cn1
inactive: growth inhibition [1] -5% | inhibition [2] 3% | inhibition [3] 0% | outcome [5] | outcome [6] | outcome [7] | outcome [8]
active: growth inhibition [4] 95%

CCN1CCN(c2cc(C)c3cc(NC(=O)c4cccc(C(F)(F)F)c4)ccc3n2)CC1
active: growth inhibition [1] 85% | growth inhibition [4] 101%
inactive: inhibition [2] 24% | inhibition [3] 0% | outcome [5] | outcome [6] | outcome [7] | outcome [8]

CCCCCCCN1CC[C@@H](CCCc2ccnc3ccc(OCCC4CCNCC4)cc23)[C@@H](CC)C1
inactive: inhibition [3] -4% | outcome [5] | outcome [6] | outcome [7] | outcome [8]
active: growth inhibition [1] 100% | inhibition [2] 94% | growth inhibition [4] 104%

COc1cc(CNc2ncc(-c3ccsc3)c(-c3nccs3)n2)cc(OC)c1
active: growth inhibition [1] 82% | growth inhibition [4] 86%
inactive: inhibition [2] 3% | inhibition [3] -3% | outcome [5] | outcome [6] | outcome [7] | outcome [8]

CC(=O)c1cccc(NC(=O)C2c3ccccc3C(=O)N(CC(C)C)C2c2cccs2)c1 (stereo not given)
inactive: inhibition [2] 11% | inhibition [3] -2% | outcome [5] | outcome [6] | outcome [7] | outcome [8]
active: growth inhibition [1] 100% | growth inhibition [4] 100%

CC(C)N(Cc1ccccc1)C(=O)CN1C(=O)COc2ccc(S(=O)(=O)N3CCCCCC3)cc21
active: growth inhibition [1] 99% | growth inhibition [4] 99%
inactive: inhibition [2] -11% | inhibition [3] -3% | outcome [5] | outcome [6] | outcome [7] | outcome [8]

COc1ccc(C2CC(=O)C3=C(C2)NC(C)=C(C(=O)OC(C)C)C3c2ccccc2F)cc1OC (stereo not given)
inactive: inhibition [2] 14% | inhibition [3] 0% | outcome [5] | outcome [6] | outcome [7] | outcome [8]
active: growth inhibition [1] 99% | growth inhibition [4] 100%

CN1CCCC1CCNCc1ccc(-c2ccc(CNCCc3ccccc3)cn2)cc1 (stereo not given)
inactive: inhibition [2] 25% | inhibition [3] 2% | outcome [5] | outcome [6] | outcome [7] | outcome [8]
active: growth inhibition [1] 99% | growth inhibition [4] 101%

CN1CCN(CCc2ccc3nc(-c4csc(Cc5cc(Cl)ccc5OCc5ccccc5)n4)[nH]c3c2)CC1
inactive: inhibition [2] 30% | inhibition [3] -1% | outcome [5] | outcome [6] | outcome [7] | outcome [8]
active: growth inhibition [1] 97% | growth inhibition [4] 101%

O=S(=O)(NCCN1CCCC1)c1ccc(-c2ccc(CNCc3ccccc3)cc2)s1
inactive: growth inhibition [1] 17% | inhibition [2] 34% | inhibition [3] -5% | outcome [5] | outcome [6] | outcome [7] | outcome [8]
active: growth inhibition [4] 94%

CCC(=Cc1cccc([N+](=O)[O-])c1)C(=O)NCC1CCN(c2nc(N)c3cc(OC)c(OC)cc3n2)CC1
inactive: inhibition [2] 25% | inhibition [3] 6% | outcome [5] | outcome [6] | outcome [7] | outcome [8]
active: growth inhibition [1] 62% | growth inhibition [4] 101%

CN1CCN(CC(=O)Nc2cccc(-c3cccc(-c4nc5ccc(C(F)(F)F)cc5[nH]4)c3)c2)CC1
active: growth inhibition [1] 98% | growth inhibition [4] 101%
inactive: inhibition [2] 26% | inhibition [3] 4% | outcome [5] | outcome [6] | outcome [7] | outcome [8]

Oc1ccc2ccccc2c1CNCC1CCCCC1
inactive: inhibition [2] -12% | inhibition [3] -5% | outcome [5] | outcome [6] | outcome [7] | outcome [8]
active: growth inhibition [1] 93% | growth inhibition [4] 98%

CN(CC(=O)Nc1ccc(F)c(F)c1F)c1ncnc2sc(-c3ccccc3)cc12
active: growth inhibition [4] 95%
inactive: growth inhibition [1] 34% | inhibition [2] 0% | inhibition [3] 2% | outcome [5] | outcome [6] | outcome [7] | outcome [8]

CCOC(=O)c1c(C)n(-c2ccccc2)c2ccc(OC(=O)c3ccc(S(=O)(=O)N(CC)CC)cc3)cc12
active: growth inhibition [1] 63% | growth inhibition [4] 94%
inactive: inhibition [2] -6% | inhibition [3] -3% | outcome [5] | outcome [6] | outcome [7] | outcome [8]

COc1ccc(C(=O)NC2CCN(c3ccnc4cc(Cl)ccc34)C2)cc1 (stereo not given)
active: growth inhibition [1] 100% | growth inhibition [4] 100%
inactive: inhibition [2] 31% | inhibition [3] 2% | outcome [5] | outcome [6] | outcome [7] | outcome [8]

CC(=O)Nc1ncc(C(=O)Nc2cccc(-c3ccc(-c4nc5c(C)cccc5[nH]4)cc3)c2)s1
active: growth inhibition [1] 78% | inhibition [2] 69% | growth inhibition [4] 101%
inactive: inhibition [3] 3% | outcome [5] | outcome [6] | outcome [7] | outcome [8]

Cc1cc(Oc2ccc(-n3ccnc3)cc2)nc(N2CCN(CCCN3CCCC3)CC2)n1
active: growth inhibition [4] 90%
inactive: growth inhibition [1] 7% | inhibition [2] 5% | inhibition [3] 0% | outcome [5] | outcome [6] | outcome [7] | outcome [8]

O=S(=O)(Nc1ccc(-c2ccc(CN3CCCC3)cc2)cc1)c1cccc2cccnc12
inactive: growth inhibition [1] 10% | inhibition [2] 37% | inhibition [3] -8% | outcome [5] | outcome [6] | outcome [7] | outcome [8]
active: growth inhibition [4] 91%

COc1ccc2nccc([C@@H](O)CN3CCC(NCc4nc5c(F)cc(F)cc5[nH]4)CC3)c2c1
inactive: inhibition [2] 19% | inhibition [3] 0% | outcome [5] | outcome [6] | outcome [7] | outcome [8]
active: growth inhibition [1] 64% | growth inhibition [4] 99%

COc1cc(F)c2nccc([C@@H](O)CN3CCC(NCc4nc5c(F)cccc5[nH]4)CC3)c2c1
inactive: growth inhibition [1] 5% | inhibition [2] 11% | inhibition [3] -4% | outcome [5] | outcome [6] | outcome [7] | outcome [8]
active: growth inhibition [4] 99%

O=C(c1cc(C(=O)NC2CCCCC2)c(=O)n(C2CCCCC2)c1)c1cc(F)ccc1O
active: growth inhibition [1] 98% | growth inhibition [4] 99%
inactive: inhibition [2] 22% | inhibition [3] -2% | outcome [5] | outcome [6] | outcome [7] | outcome [8]

CCCNCc1ccc(-c2ccc(CNC3Cc4ccccc4C3)cc2)nc1
inactive: growth inhibition [1] 32% | inhibition [2] 23% | inhibition [3] 1% | outcome [5] | outcome [6] | outcome [7] | outcome [8]
active: growth inhibition [4] 97%

Cc1cccc(OCCCCON2C(N)=NC(N)=NC2(C)C)c1C
inactive: inhibition [3] -3% | outcome [5] | outcome [6] | outcome [7] | outcome [8]
active: growth inhibition [1] 95% | inhibition [2] 65% | growth inhibition [4] 97%

CCNc1cc(C(=O)N[C@@H](Cc2ccccc2Cl)[C@H](O)CNC(C)CCCC(C)C)cc(N2CCCCS2(=O)=O)c1 (stereo not given in full)
active: growth inhibition [1] 62% | growth inhibition [4] 97%
inactive: inhibition [2] 12% | inhibition [3] 2% | outcome [5] | outcome [6] | outcome [7] | outcome [8]

Cc1ccc(Nc2nc(C)cc(NC3CC3)n2)cc1
active: growth inhibition [4] 97%
inactive: growth inhibition [1] 15% | inhibition [2] -4% | inhibition [3] 5% | outcome [5] | outcome [6] | outcome [7] | outcome [8]

O=C(NCCc1ccccc1)N(Cc1ccccc1-c1cccc(CNCCc2ccccc2)c1)C1CCN(Cc2ccccc2)CC1
active: growth inhibition [1] 88% | inhibition [2] 100% | growth inhibition [4] 100%
inactive: inhibition [3] 4% | outcome [5] | outcome [6] | outcome [7] | outcome [8]

C/C(=C\C(=O)NC1CC1)c1ccccc1OCc1ccccc1
inactive: growth inhibition [1] 1% | inhibition [2] 3% | inhibition [3] -1% | outcome [5] | outcome [6] | outcome [7] | outcome [8]
active: growth inhibition [4] 90%

c1ccc(-c2cc(NCCNc3cc(-c4ccccc4)nc4ccccc34)c3ccccc3n2)cc1
active: growth inhibition [4] 99%
inactive: growth inhibition [1] 11% | inhibition [2] -2% | inhibition [3] 0% | outcome [5] | outcome [6] | outcome [7] | outcome [8]

O=C(CN1CCN(C(=O)c2ccco2)CC1)Nc1ccc(Br)cc1Cl
inactive: inhibition [2] 10% | inhibition [3] -6% | outcome [5] | outcome [6] | outcome [7] | outcome [8]
active: growth inhibition [1] 79% | growth inhibition [4] 88%

CC1(C)N=C(N)N=C(N)N1OCc1ccc2c(c1)OCO2
active: growth inhibition [1] 86% | inhibition [2] 66% | growth inhibition [4] 93%
inactive: inhibition [3] -3% | outcome [5] | outcome [6] | outcome [7] | outcome [8]

CCOc1ccc(-c2cc3nc(C4CCNCC4)c(C(=O)Nc4ccc(C)cc4Cl)cn3n2)cc1
active: inhibition [2] 63% | growth inhibition [4] 95%
inactive: growth inhibition [1] 22% | inhibition [3] 2% | outcome [5] | outcome [6] | outcome [7] | outcome [8]

COc1cccc(NC(=O)c2ccc(NCCCN3CCC(C)CC3)c([N+](=O)[O-])c2)c1
inactive: growth inhibition [1] 46% | inhibition [2] 9% | inhibition [3] -6% | outcome [5] | outcome [6] | outcome [7] | outcome [8]
active: growth inhibition [4] 100%

Cc1cc2nc(-c3ccc(/C=C/C(=O)NCCc4ccccc4)cc3)[nH]c2cc1C
inactive: growth inhibition [1] 13% | inhibition [2] 3% | inhibition [3] 1% | outcome [5] | outcome [6] | outcome [7] | outcome [8]
active: growth inhibition [4] 98%
